# Inconclusive results are not listed. Calls of active or inactive are those of the source. Unless noted, no cut-off is given here; in the data, nearly all actives have AC50 up to about 30 µM.
# What was measured:
# [1] = viability loss in pontine glioma line – cell-based, SU-DIPG-XIII, MIPE4.0, CellTiter-Glo, qHTS, dose response (AID 1347061; cut-off not given, nearly all actives have AC50 up to about 37 µM;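 note: cells exposed to compound for 48 hours before readout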); conditions: CellTiter-Glo ATP luminescence
# [2] = viability loss in pontine glioma line – cell-based, JHH-DIPG-1, MIPE4.0, CellTiter-Glo, qHTS, dose response (AID 1347062; cut-off not given, nearly all actives have AC50 up to about 27 µM;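 for AC50: cells exposed to compound for two days before readout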); conditions: JHH-DIPG-1 viability, CellTiter-Glo ATP luminescence
# [3] = viability loss in pontine glioma line – cell-based, SU-DIPG-IV, MIPE4.0, CellTiter-Glo, qHTS, dose response (AID 1347063); conditions: CellTiter-Glo ATP luminescence;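 note: compound exposure lasted 48 hours before the viability readout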
# [4] = viability loss in pontine glioma line – cell-based, SU-DIPG-XXV, MIPE5.0, CellTiter-Glo, qHTS, dose response (AID 1347065; cut-off not given, nearly all actives have AC50 up to about 26 µM;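 note: cells exposed to compound for 48 hours before ATP readout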); conditions: CellTiter-Glo ATP luminescence
# [5] = growth inhibition of DIPG cells – cell-based, MIPE4.0 library, CellTiter-Glo luminescence, qHTS (AID 1347066); conditions: SU-DIPG-VI viability, CellTiter-Glo ATP luminescence;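 note: cells exposed to compound for 48 hours before readout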
# [6] = JHH-DIPG-1 glioma cell viability, MIPE5.0 library, CellTiter-Glo luminescence, qHTS (AID 1347067; cut-off not given, nearly all actives have AC50 up to about 26 µM;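 note: cells exposed to compound for 48 hours before readout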); conditions: JHH-DIPG-1 glioma viability, CellTiter-Glo ATP luminescence
# [7] = growth inhibition of DIPG cells – cell-based, MIPE5.0 library, qHTS (AID 1347068; cut-off not given, nearly all actives have IC50 up to about 30 µM); conditions: SU-DIPG-XXV viability
# [8] = viability loss with induced miR-34 in A549 – imaging, A549 dox-inducible miR-34, nuclei and caspase counts, primary screen (AID 1347080;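 active = compounds whose cell count with miR-34 switched on is under 0.7 times the count with it off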); conditions: A549 miR-34 inducible, Hoechst nuclei count, 48 h
# [9] = MELAS cybrid and Rieske KO viability enhancers – cell-based, MELAS cybrids, Rieske KO mouse fibroblasts, CellTiter-Glo, primary screen (AID 1508586;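 active = mean z-score across replicates of 1.96 or higher in either the MELAS or the Rieske mutant cell line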;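 note: z relative to plate mean and SD of compound and empty wells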); conditions: low glucose
# [10] = growth inhibition, single agent or in combination, cell-based, chromothripsis tumors, cisplatin or BGB combos (AID 1671449; in the data active = inhibition above about 80%;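 note: cells exposed for 96 hours; 0% = vehicle DMSO and 100% = killing by high DMSO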); conditions: LFS_MB_P medulloblastoma cells
# [11] = growth inhibition, single agent and combos, cell-based, chromothripsis tumors, cisplatin or BGB combos (AID 1671450; in the data active = inhibition above about 80%;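 note: cells exposed to compound for four days; 0% = vehicle DMSO and 100% = cell killing by high DMSO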); conditions: HDN33 neuroblastoma cells, stronger effect = higher value
# [12] = growth inhibition, single agents and combos, ICB984, cell-based, cisplatin or BGB combos, synergistic combos for chromothripsis tumors (AID 1671451; call rule not given here;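 note: cells exposed for 96 hours before readout; 0% = vehicle DMSO and 100% = killing by high DMSO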); conditions: ICB984 medulloblastoma cells, drug combinations, stronger effect = higher value
# [13] = growth inhibition, single agents and combos, LFS_MB_1R, cell-based, cisplatin or BGB combos, synergistic combos for chromothripsis tumors (AID 1671452; in the data active = inhibition above about 80%;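 note: cells exposed for 96 hours before readout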); conditions: LFS_MB_1R medulloblastoma cells, stronger effect = higher value
# [14] = growth inhibition, single agents and combos, HTB85, cell-based, BGB or cisplatin IC20 combos, synergistic combos for chromothripsis tumors (AID 1671453; in the data active = inhibition above about 80%;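 note: cells exposed for 96 hours before readout; 0% = vehicle DMSO and 100% = high DMSO killing control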); conditions: HTB85 osteosarcoma cells, drug combinations, stronger effect = higher value
# [15] = growth inhibition, MDA-MB-436, cell-based, BGB or cisplatin combos, synergistic combos for chromothripsis tumors (AID 1671458; call rule not given here;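 note: cells exposed for 96 hours; 0% = vehicle DMSO and 100% = killing by high DMSO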); conditions: MDA-MB-436 breast carcinoma growth inhibition, drug combinations, stronger effect = higher value
# [16] = BT084 cell growth, single and combined drugs, ICGC_MB145, cisplatin and BGB IC40 combos (AID 1671461; in the data active = inhibition above about 80%;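 note: cells exposed to drugs for 96 hours; 0% = vehicle DMSO and 100% = high DMSO full killing control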); conditions: BT084 medulloblastoma cells, drug combinations, stronger effect = higher value
# [17] = RCMB18 cell growth, single agent and combined, cisplatin and BGB IC40 combos (AID 1671462; in the data active = inhibition above about 80%;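 note: cells exposed to compound for four days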); conditions: RCMB18 medulloblastoma cells, stronger effect = higher value
# [18] = CRL1545 cell growth, single agent and combined, cisplatin and BGB IC20 combos (AID 1671464; in the data active = inhibition above about 80%;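 note: cells exposed to compound for 96 hours before readout; 0% = vehicle DMSO and 100% = high DMSO killing control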); conditions: CRL1545 osteosarcoma cells, stronger effect = higher value
# [19] = measured here: combination with BGB IC40, at 0.05 µM
# [20] = measured here: with BGB IC20 combination, at 0.5 µM
# [21] = measured here: with cisplatin IC20 combination, at 0.5 µM
# [22] = measured here: combination with cisplatin, at 0.5 µM
smiles,measurement,setting,value
Cc1ccnc(NS(=O)(=O)c2ccc(NC(=O)Nc3ccc(S(=O)(=O)Nc4nccc(C)n4)cc3)cc2)n1,outcome,[1],inactive
same,AC50,[2],2640 nM (active)
same,AC50,[3],14800 nM (active)
same,outcome,[4],inactive
same,outcome,[5],inactive
same,outcome,[6],inactive
same,outcome,[7],inactive
c1nc2nc(Nc3ccc(N4CCOCC4)cc3)nc(NC3CCCCC3)c2[nH]1,AC50,[1],9350 nM (active)
same,AC50,[2],16600 nM (active)
same,AC50,[3],14800 nM (active)
same,AC50,[4],2090 nM (active)
same,AC50,[5],8330 nM (active)
same,AC50,[6],5900 nM (active)
same,outcome,[7],inactive
Nc1ncnc2c1ncn2[C@@H]1O[C@@H](CO)[C@H](O)[C@@H]1O,outcome,[1],inactive
same,outcome,[2],inactive
same,outcome,[3],inactive
same,outcome,[5],inactive
CC(=O)N1CCN(c2ccc(OCc3nn(C)c(C)c3-c3cccc4c(CCCOc5cccc6ccccc56)c(C(=O)O)n(Cc5cccnc5)c34)cc2)CC1,AC50,[1],9350 nM (active)
same,AC50,[2],1660 nM (active)
same,AC50,[3],1660 nM (active)
same,AC50,[5],1480 nM (active)
Nc1n[nH]c2nnc(-c3c(-c4ccccc4)nn4ccccc34)cc12,AC50,[1],20900 nM (active)
same,AC50,[2],20900 nM (active)
same,AC50,[3],209 nM (active)
same,outcome,[4],inactive
same,AC50,[5],2960 nM (active)
same,outcome,[6],inactive
same,outcome,[7],inactive
COC1=C2C[C@@H](C)C[C@H](OC)[C@H](O)[C@@H](C)/C=C(\C)[C@H](OC(N)=O)[C@@H](OC)/C=C/C=C(\C)C(=O)NC(=CC1=O)C2=O,AC50,[1],372 nM (active)
same,AC50,[2],296 nM (active)
same,AC50,[3],526 nM (active)
same,AC50,[5],2350 nM (active)
CCC(C)CCCCC(=O)N[C@@H](CCN)C(=O)NC(C(=O)N[C@H](CCN)C(=O)N[C@@H]1CCNC(=O)C([C@@H](C)O)NC(=O)[C@@H](CCN)NC(=O)[C@@H](CCN)NC(=O)[C@@H](CC(C)C)NC(=O)[C@H](Cc2ccccc2)NC(=O)[C@H](CCN)NC1=O)[C@@H](C)O (stereo partly drawn),outcome,[1],inactive
same,outcome,[2],inactive
same,outcome,[3],inactive
same,outcome,[4],inactive
same,outcome,[5],inactive
same,outcome,[6],inactive
same,outcome,[7],inactive
CC(C)C(=O)Oc1ccc(CO)cc1[C@H](CCN(C(C)C)C(C)C)c1ccccc1,outcome,[1],inactive
same,outcome,[2],inactive
same,outcome,[3],inactive
same,outcome,[5],inactive
CN[C@H]1[C@H](O[C@@H]2[C@H](O[C@@H]3[C@@H](O)[C@@H](O)[C@@H](N=C(N)N)[C@@H](O)[C@H]3N=C(N)N)O[C@H](C)[C@@]2(O)C=O)O[C@@H](CO)[C@@H](O)[C@H]1O,outcome,[1],inactive
same,outcome,[2],inactive
same,outcome,[3],inactive
same,outcome,[5],inactive
C[C@]12CC[C@H](O)CC1=CCC1C2CC[C@]2(C)C(n3cnc4ccccc43)=CCC12 (stereo partly drawn),outcome,[1],inactive
same,outcome,[2],inactive
same,outcome,[3],inactive
same,AC50,[4],20900 nM (active)
same,outcome,[7],inactive
CC(C)(C)OC(=O)N[C@H]1CCCCC/C=C\[C@@H]2C[C@@]2(C(=O)NS(=O)(=O)C2CC2)NC(=O)[C@@H]2C[C@@H](OC(=O)N3Cc4cccc(F)c4C3)CN2C1=O,outcome,[1],inactive
same,outcome,[2],inactive
same,outcome,[3],inactive
same,outcome,[5],inactive
same,outcome,[7],inactive
Cc1nc2c([nH]1)CCN(C(=O)c1ccc(NC(=O)c3ccccc3-c3ccccc3)cc1)c1ccccc1-2,outcome,[1],inactive
same,outcome,[2],inactive
same,outcome,[3],inactive
same,outcome,[5],inactive
same,outcome,[6],inactive
same,outcome,[7],inactive
same,fold change,"[8]; stronger effect = lower value, cell number ratio, induced over uninduced",0.926 (inactive)
same,fold change,[8]; measured here: relative caspase fold change +Dox/-Dox,0.734
same,cell count,"[8]; measured here: total cells with miR-34 induction, stronger effect = lower value",8050
same,cell count,[8]; measured here: total cells without miR-34 induction,8690
same,z-score,"[9]; MELAS cybrid survival, CellTiter-Glo 48 h, stronger effect = higher value",-0.466 (inactive)
same,z-score,"[9]; Rieske KO mouse fibroblast survival, CellTiter-Glo 72 h",0.668
Cc1cc(-c2nnc3n2CCCCC3)c(C)n1-c1ccccc1,outcome,[1],inactive
same,outcome,[2],inactive
same,outcome,[3],inactive
same,outcome,[5],inactive
CCC[C@H]1C[C@H](C(=O)N[C@@H]([C@@H]2O[C@@H](SC)[C@@H](O)[C@@H](O)[C@H]2O)[C@H](C)Cl)N(C)C1,outcome,[1],inactive
same,outcome,[2],inactive
same,outcome,[3],inactive
same,outcome,[5],inactive
CN1[C@@H]2CC(OC(=O)[C@@H](CO)c3ccccc3)C[C@H]1[C@H]1O[C@H]12 (stereo partly drawn),outcome,[1],inactive
same,outcome,[2],inactive
same,outcome,[3],inactive
same,outcome,[5],inactive
CC(C)OC(=O)[C@H](C)N[P@](=O)(OC[C@H]1O[C@@H](n2ccc(=O)[nH]c2=O)[C@](C)(F)[C@@H]1O)Oc1ccccc1,outcome,[1],inactive
same,outcome,[2],inactive
same,outcome,[3],inactive
same,outcome,[5],inactive
same,AC50,[6],2630 nM (active)
same,outcome,[7],inactive
same,inhibition,"[10]; at 0.5 µM, stronger effect = higher value",-27.6% (inactive)
same,inhibition,"[10]; measured here: combination with BGB IC20, at 0.005 µM",-8.86%
same,inhibition,"[10]; measured here: combination with BGB IC40, at 0.005 µM",-29.9%
same,inhibition,[10]; [19],-32.6%
same,inhibition,"[10]; measured here: combination with cisplatin, at 0.5 µM, stronger effect = higher value",-25.8%
same,inhibition,"[10]; measured here: combination with cisplatin, at 5 µM, stronger effect = higher value",-29.3%
same,inhibition,"[11]; BGB combo, at 5 µM",-36.1%
same,inhibition,[11]; at 0.5 µM,-7.68% (inactive)
same,inhibition,"[11]; cisplatin combo, at 5 µM",-4.94%
same,inhibition,[11]; [20],-9.88%
same,inhibition,[11]; [21],5.66%
same,inhibition,"[11]; single agent, at 5 µM",-12.1%
same,inhibition,"[12]; BGB IC20 combo, at 0.005 µM",-18%
same,inhibition,"[12]; BGB IC40 combo, at 0.005 µM",-9.03%
same,inhibition,"[12]; BGB IC40 combo, at 0.05 µM",-19.6%
same,inhibition,[12]; at 0.5 µM,-6.96% (inactive)
same,inhibition,"[12]; cisplatin combo, at 0.05 µM",-25.8%
same,inhibition,"[12]; cisplatin combo, at 0.5 µM",-2.19%
same,inhibition,"[12]; cisplatin combo, at 5 µM",-12.1%
same,inhibition,"[12]; measured here: 5 uM single agent, at 5 µM",-20.9%
same,inhibition,[13]; at 0.5 µM,-18.8% (inactive)
same,inhibition,[13]; [19],-16%
same,inhibition,[13]; [22],-13.4%
same,inhibition,"[13]; measured here: combination with cisplatin, at 5 µM",-6.21%
same,inhibition,[14]; at 0.5 µM,14.1% (inactive)
same,inhibition,"[14]; measured here: with BGB IC20, at 0.5 µM",45.6%
same,inhibition,"[14]; measured here: with BGB IC20, at 5 µM",9.23%
same,inhibition,"[14]; measured here: with cisplatin IC20, at 0.5 µM",-3.56%
same,inhibition,"[14]; measured here: with cisplatin IC20, at 5 µM",2.16%
same,inhibition,"[14]; single agent, at 5 µM",7.57%
same,inhibition,[15]; at 0.5 µM,-14.4% (inactive)
same,inhibition,"[15]; measured here: BGB combination, at 0.5 µM",-6.51%
same,inhibition,"[15]; measured here: BGB combination, at 5 µM",-8.4%
same,inhibition,"[15]; measured here: cisplatin combination, at 0.5 µM",-26.3%
same,inhibition,"[15]; measured here: cisplatin combination, at 5 µM",-27.6%
same,inhibition,[16]; at 0.5 µM,-5.65% (inactive)
same,inhibition,"[16]; cisplatin combination, at 0.5 µM",-1.58%
same,inhibition,"[16]; cisplatin combination, at 5 µM",-68.9%
same,inhibition,"[16]; measured here: BGB IC40 combination 0.05 uM, at 0.05 µM",-37.9%
same,inhibition,"[16]; single agent, at 5 µM",12.2%
same,inhibition,[17]; at 0.5 µM,-12.6% (inactive)
same,inhibition,"[17]; cisplatin combo, at 5 µM",-10.4%
same,inhibition,"[17]; measured here: BGB IC40 combination, at 0.05 µM",-14.6%
same,inhibition,[17]; [22],5.31%
same,inhibition,"[17]; single agent, at 5 µM",-3.36%
same,inhibition,[18]; at 0.5 µM,22.4% (inactive)
same,inhibition,[18]; [20],2.82%
same,inhibition,[18]; [21],31.1%
same,inhibition,"[18]; single agent, at 0.05 µM",-4.05%
same,inhibition,"[18]; single agent, at 5 µM",-21.1%

# From PubChem BioAssay
